The supplement of paper PMC12669032
Values joined by “and” are separate entries in the source; they are usually repeats but may differ in a detail not shown here. Equal values may be shown once. A number with no mark means an inactive call.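 How the source made its calls: active = AUC reduced over 20% with Padj below 0.05 in at least 2 of 3 replicates; inactive = otherwise.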

Assays:
Assay in all cases: growth AUC relative to DMSO control (median of replicates) (fraction); higher = more growth (less inhibition), active = hit call of the paper
Conditions in all cases: 20 µM; 24 h
Akkermansia muciniphila = system: Akkermansia muciniphila
Method in brief: (§1)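 Hourly OD600 readings over 24 h tracked anaerobic gut bacterial monocultures grown at 37 °C in mGAM from OD600 0.05 with 20 µM compound (1% DMSO). After the minimum OD was set to 0, area under the growth curve was normalised to the plate median of solvent-only wells, or to row and column medians on the industrial chemical plate. Values are medians of three biological replicates grown on separate days.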

Bacteroides caccae = system: Bacteroides caccae
Method in brief: as §1

Bacteroides clarus = system: Bacteroides clarus
Method in brief: as §1

Bacteroides dorei = system: Bacteroides dorei
Method in brief: as §1

Bacteroides stercoris = system: Bacteroides stercoris
Method in brief: as §1

[1] = system: Bacteroides thetaiotaomicron
Method in brief: as §1

Bacteroides uniformis = system: Bacteroides uniformis
Method in brief: as §1

[2] = system: Bifidobacterium longum subsp. longum
Method in brief: as §1

Clostridium difficile = system: Clostridium difficile
Method in brief: as §1

Collinsella aerofaciens = system: Collinsella aerofaciens
Method in brief: as §1

Coprococcus comes = system: Coprococcus comes
Method in brief: as §1

Escherichia coli ED1a = system: Escherichia coli ED1a
Method in brief: as §1

Escherichia coli IAI1 = system: Escherichia coli IAI1
Method in brief: as §1

Eubacterium rectale = system: Eubacterium rectale
Method in brief: as §1

[3] = system: Fusobacterium nucleatum subsp. animalis
Method in brief: as §1

Lactobacillus gasseri = system: Lactobacillus gasseri
Method in brief: as §1

Lactobacillus paracasei = system: Lactobacillus paracasei
Method in brief: as §1

Odoribacter splanchnicus = system: Odoribacter splanchnicus
Method in brief: as §1

[4] = system: Parabacteroides distasonis
Method in brief: as §1

Parabacteroides merdae = system: Parabacteroides merdae
Method in brief: as §1

Structure (SMILES) | growth AUC (Akkermansia muciniphila) | growth AUC (Bacteroides caccae) | growth AUC (Bacteroides clarus) | growth AUC (Bacteroides dorei) | growth AUC (Bacteroides stercoris) | growth AUC [1] | growth AUC (Bacteroides uniformis) | growth AUC [2] | growth AUC (Clostridium difficile) | growth AUC (Collinsella aerofaciens) | growth AUC (Coprococcus comes) | growth AUC (Escherichia coli ED1a) | growth AUC (Escherichia coli IAI1) | growth AUC (Eubacterium rectale) | growth AUC [3] | growth AUC (Lactobacillus gasseri) | growth AUC (Lactobacillus paracasei) | growth AUC (Odoribacter splanchnicus) | growth AUC [4] | growth AUC (Parabacteroides merdae)
CCC(C)c1ccccc1OC(=O)NC (centres undefined) | 0.869 | 1.03 | 0.975 | 1.01 | 0.961 | 0.981 | 0.978 | 0.976 | 1 | 0.986 | 1.01 | 0.968 | 0.974 | 0.964 | 0.998 | 1.07 | 0.918 | 1.08 | 1.03 | 0.986
C[N+](C)(C)CCCl.[Cl-] | 1.06 | 1.01 | 1.03 | 0.983 | 1.08 | 1.02 | 1.01 | 0.997 | 1 | 1.02 | 1.05 | 1.02 | 1.03 | 1.04 | 1.11 | 0.944 | 1.05 | 1.01 | 1.06 | 1.03
Cc1nnc(-c2ccccc2)c(=O)n1N | 0.94 | 1.05 | 1 | 1 | 0.945 | 1.02 | 0.986 | 1.04 | 1 | 0.983 | 1 | 1 | 0.995 | 0.993 | 0.998 | 0.931 | 0.972 | 1.06 | 1 | 1.02
O=P(O)(O)CCCl | 1.07 | 0.964 | 1.02 | 0.986 | 1.08 | 1.01 | 1.03 | 1.07 | 0.959 | 0.973 | 1.06 | 1.02 | 1.02 | 1.22 | 1.04 | 0.975 | 1.01 | 1.12 | 1.01 | 1
COC(=O)c1ccccc1CS(=O)(=O)NC(=O)Nc1nc(OC)cc(OC)n1 | 0.94 | 1.02 | 0.972 | 0.985 | 0.969 | 1.02 | 1.01 | 1.05 | 1.02 | 0.956 | 1.02 | 0.974 | 0.978 | 0.998 | 0.999 | 0.996 | 1 | 1.02 | 0.998 | 1
CC(C)N(C(=O)CCl)c1ccccc1 | 0.256 (active) | 1.02 | 0.969 | 1.01 | 0.978 | 0.933 | 0.96 | 0.946 | 0.965 | 1.05 | 0.961 | 0.982 | 1.02 | 0.923 | 0.911 | 1.17 | 0.946 | 0.942 | 0.992 | 0.982
CCOC(=O)/C=C(C)/C=C/C[C@@H](C)CCCC(C)C | 0.915 | 0.985 | 1.03 | 1.01 | 1.12 | 0.986 | 0.984 | 0.949 | 1.06 | 0.982 | 0.979 | 1 | 0.997 | 1.03 | 1.15 | 1.13 | 1.01 | 0.954 | 1.02 | 0.989
CNC(=O)ON=C(C)C(C)SC (centres undefined) | 1.1 | 0.726 (active) | 1.03 | 0.983 | 1.3 | 0.916 | 0.838 | 1.03 | 0.927 | 0.979 | 0.972 | 1.03 | 1.02 | 1.12 | 1.07 | 0.89 | 0.803 | 0.91 | 0.943 | 0.915
Cc1cc(C(C#N)c2ccc(Cl)cc2)c(Cl)cc1NC(=O)c1cc(I)cc(I)c1O (centres undefined) | 0.866 | 0.184 (active) | 0.0125 (active) | 0.0106 (active) | 0.00703 (active) | 0.0104 (active) | 0.0176 (active) | 0.121 (active) | 0.00624 (active) | 0.0767 (active) | 0.275 (active) | 0.958 | 0.953 | 0.072 (active) | 0.702 (active) | 0.0202 (active) | 0.0904 (active) | 0.017 (active) | 0.0201 (active) | 0.00673 (active)
O=[N+]([O-])c1ccc(Oc2ccc(C(F)(F)F)cc2[N+](=O)[O-])cc1 | 0.834 | 0.929 | 0.878 | 0.88 | 1.05 | 0.92 | 0.917 | 0.936 | 1.02 | 0.93 | 0.856 | 0.964 | 0.959 | 0.88 | 0.969 | 0.977 | 0.766 | 0.982 | 0.957 | 0.953
ClC1C(Cl)C(Cl)C(Cl)C(Cl)C1Cl (centres undefined) |  |  |  |  |  |  |  |  |  | 1.02 and 1.01 and 1.03 |  | 0.985 and 1.04 and 1.03 | 1 and 1.02 and 1.01 | 1.02 and 0.946 and 1.01 |  |  |  |  |  | 
CCOP(=S)(OCC)Oc1nc(Cl)c(Cl)cc1Cl | 0.91 | 0.999 | 0.95 | 1.03 | 1.07 | 0.978 | 1 | 0.943 | 1.01 | 0.986 | 0.995 | 1.02 | 1.01 | 1.11 | 0.982 | 0.992 | 0.993 | 1 | 0.963 | 0.96
CC(C)OC(=O)Nc1ccccc1 | 0.984 | 1.02 | 1.02 | 1.07 | 1.12 | 1.01 | 0.98 | 0.988 | 1.05 | 1.02 | 1.03 | 0.994 | 1.01 | 0.991 | 1.02 | 1.13 | 1.04 | 0.962 | 1.01 | 1
